Data reported in PubChem BioAssay AID504834 (National Center for Advancing Translational Sciences (NCATS), 2011).
Screen size: about 320,000 compounds; about 22,000 (6.9%) were called active. Not shown: some 27% with an inconclusive outcome. The full list was thinned out, with actives kept by preference. A number with no mark means an inactive call. The call rests on the fitted dose curve; in most records, active means well fitted inhibition curve with a large enough effect; inconclusive means small, poorly fitted or top-dose-only effect, or another doubt; inactive means no such curve, though single readings can be large or run the other way.

Assay: Primary qHTS for delayed death inhibitors of the malarial parasite plastid, 96 hour incubation
Conditions: P. falciparum luciferase reporter growth; series mostly up to 28.7 µM; activity change, negative = inhibition: at the top concentration
From the text: The goal of this screen is to discover new antimalarial compounds that act by inhibiting the development of the apicoplast in the malarial parasite Plasmodium falciparum. The biochemical processes that make this organelle essential for erythrocytic stage parasites are not well understood. However, antibiotics such as azithromycin and tetracycline, which target the apicoplast translational machinery, have a potent antimalarial effect.
We have developed a cell-based assay that measures parasite growth based on the expression of an integrated copy of a firefly luciferase reporter. To detect small molecules that cause this "delayed death" phenotype, erythrocytes infected with the luciferase-expressing parasites were incubated with compounds for either one or two generations, corresponding to 48 and 96 hours, respectively. Compounds that inhibit parasite growth in the second generation, but not the first, should be enriched in antimalarials that target the apicoplast. Growth inhibition is detected by a decrease in luciferase activity.
Assay Provider: David Fidock and Eric Ekland, Columbia University
Keywords: NIH Roadmap, MLPCN, MLI, MLSMR, qHTS, NCGC, qHTS, malaria, luciferase, viability
Four microliters of infected erythrocytes (2% hematocrit, 0.05% parasitemia final concentration) in culture medium were dispensed and the plates incubated for 96 hours at 37 C in 5% CO2. Two microliters of luciferase detection reagent was added and luminescence was detected by a ViewLux (PerkinElmer) reader.
On the % scale 0 is the no-effect control and ±100 the full control effect; potency means the concentration at half of the fitted maximal effect.

| Structure (SMILES) | activity change, negative = inhibition [%] | Potency |
| --- | --- | --- |
| CN1CCN(CCNC(=O)Nc2ccccc2[N+](=O)[O-])CC1 |  | 8.28 µM (active) |
| O=C(NC1CCN(C(=S)NCc2ccco2)CC1)c1ccc(F)cc1 |  | 2.94 µM (active) |
| Cc1ccc(OCC(=O)c2cc(C)n(Cc3ccco3)c2C)c([N+](=O)[O-])n1 | -23.9 |  |
| COc1c(O)ccc2c1CN1CCc3cc4c(cc3C1C2)OCO4 (centres undefined) |  | 3.29 µM (active) |
| CN1CCc2cc3c(cc2[C@H]1[C@@H]1OC(=O)c2c1ccc1c2OCO1)OCO3 | 14.9 |  |
| CCOc1ccc(C(=O)NC2CCN(C(=O)Nc3ccccc3OC)CC2)cc1 | -12.6 |  |
| O=C1c2ccccc2NC(c2ccccc2O)N1NS(=O)(=O)c1ccccc1 (centres undefined) | 0.813 |  |
| CC(=O)NN1C(=O)c2ccccc2NC1c1ccccc1 (centres undefined) | -3.77 |  |
| O=S(=O)(NCc1ccccc1Br)c1ccccc1Br | -12.7 |  |
| Cc1cc(F)ccc1S(=O)(=O)Nc1ccc(C(=O)N(C)Cc2ccco2)cc1 | 30 |  |
| Cc1cccc(NC(=O)c2nc[nH]c2C(=O)NCC(=O)OCc2ccccc2)c1 | 22.3 |  |
| CCc1ccccc1NC(=O)CCOc1ccccc1 | -7.11 |  |
| COc1ccc(Cl)cc1NC(=O)CN(C)CC(=O)Nc1ccc2c(c1)OCO2 | -0.297 |  |
| CCN(CC)C(=O)CC(c1ccc2c(c1)OCO2)c1c(OC)cc(OC)c2c(-c3ccccc3)cc(=O)oc12 (centres undefined) |  | 11.7 µM (active) |
| COc1ccc(CCNC(=O)CCCCn2c(=O)[nH]c3ccccc3c2=O)cc1OC | 81.9 |  |
| COc1ccc(CCNC(=O)c2ccco2)cc1 |  | 7.38 µM (active) |
| Cc1ccc(CS(=O)(=O)CCC(=O)NCc2ccc(F)cc2)cc1 | -0.448 |  |
| O=C(O)C1CC(=O)N(Cc2cccnc2)C1 (centres undefined) | -6.43 |  |
| CN(CC(=O)NCCc1ccc(F)cc1)CC(=O)Nc1ccc(F)c(F)c1F | -6.33 |  |
| O=C(NCCS(=O)(=O)N1CCN(c2ccc(F)cc2)CC1)c1ccc2c(c1)OCO2 | 23.3 |  |
| COc1ccc(/C=N/n2nnnc2N)cc1OC | 0 |  |
| CCOC(=O)N1CCN(S(=O)(=O)c2ccc(-n3cnnn3)cc2)CC1 | 10.9 |  |
| COc1cc(NC(=O)C2=CC(c3ccco3)=NS(=O)(=O)N2C)cc(OC)c1OC | 10.9 |  |
| O=C(CCN1C(=O)[C@H]2CC=CC[C@H]2C1=O)NCc1nc(-c2ccccc2)no1 | -14.7 |  |
| Cc1ccc(/C=C/C(=O)OCC(=O)NCc2ccc(Cl)cc2)o1 | 32.4 |  |
| O=Cc1cn(Cc2ccccc2)nc1-c1cccnc1 | 10.1 |  |

| Structure (SMILES) | activity change, negative = inhibition [%] | Potency |
| --- | --- | --- |
| O=C(Cn1nc(Cc2cccnc2)c2ccccc2c1=O)NCC1CCCO1 (centres undefined) |  | 9.28 µM (active) |
| Cc1cccc(NC(=O)CCn2c(=O)oc3ccccc32)c1 | -2.59 |  |
| O=C(O)C1CCCCC1C(=O)N1CCN(S(=O)(=O)c2ccc(F)cc2)CC1 (centres undefined) | 29.1 |  |
| CN1C(=O)c2ccccc2C(C(=O)NCCCN2CCCC2)C1c1c[nH]c2ccccc12 (centres undefined) |  | 10.4 µM (active) |
| Cc1cccc(-c2oc3ccc(-c4ccc5c(c4)OCO5)cc3c2C#Cc2cncn2C)c1 |  | 1.17 µM (active) |
| CS(=O)(=O)c1ccc2nc(NC(=O)c3ccc(N4CCCC4=O)cc3)sc2c1 | 5.19 |  |
| CC(=C/c1ccccc1)/C=N/NC(=O)c1cc(C)oc1C |  | 9.28 µM (active) |
| Cc1onc(-c2ccccc2)c1C(=O)N1CCN(S(=O)(=O)c2ccccc2C(F)(F)F)CC1 | 3.53 |  |
| N#Cc1ccsc1NC(=O)CN1CCCCC1 | -15.1 |  |
| COc1ccc(NC(=S)N2CCCC(CO)C2)c(OC)c1 (centres undefined) | -21.4 |  |
| COc1ccc(NC(=O)C(CC(C)C)NC(=O)C2CCC(C)CC2)cc1 (centres undefined) | -1.4 |  |
| Cc1cccc(C)c1OC(=O)CSc1nnc(-c2ccccc2)o1 | -10.3 |  |
| O=C(Nc1ccc(N2CCOCC2)c(Cl)c1)c1ccc(S(=O)(=O)N2CCOCC2)cc1 | 6.03 |  |
| CC(=O)c1nn(-c2cccc(Br)c2)cc1C(=O)c1cccc2ccccc12 |  | 6.57 µM (active) |
| Cc1ccc(OCCNC(=O)CNC(=O)c2ccc(C)c(C)c2)cc1 | 15.4 |  |
| Cn1c(=NC(=O)c2cnccn2)sc2ccccc21 |  | 11.7 µM (active) |
| O=C(NN1C(=O)C2C3C=CC(O3)C2C1=O)c1ccccc1 (centres undefined) |  | 11.7 µM (active) |
| CC(C)(C)OC(=O)NNc1c2ccccc2nc2ccccc12 | -26.2 |  |
| Nc1c(C(=O)OCC(=O)Nc2ccc(OC(F)F)cc2)[nH]c(=O)[nH]c1=O | 46.1 |  |
| O=C1c2cccc3cccc(c23)C(=O)N1CCCCCc1n[nH]c(=S)o1 | 21.4 |  |
| Nc1ncc(CN2CCCC(C(=O)Nc3ccc(-c4ccco4)cc3)C2)cn1 (centres undefined) | 58.2 |  |
| COCC1CCCN(C(=O)c2ccc3oc(C(C)C)nc3c2)C1 (centres undefined) | -11.9 |  |
| Cc1cc(OCC(=O)N(C)c2c(N)n(Cc3ccccc3)c(=O)[nH]c2=O)c(C(C)C)cc1Cl | 0.877 |  |
| O=C(CCNC(=O)c1ccc([N+](=O)[O-])cc1)NC1CCCCC1 | 1.74 |  |
| CCCNC(=O)N1CCC(c2ccc3c(c2)OCO3)CC1 | 29.2 |  |
| CCC(C(=O)NCCC(C)C)N(Cc1ccccc1Cl)C(=O)c1snc(C(N)=O)c1N (centres undefined) | -16.7 |  |

| Structure (SMILES) | activity change, negative = inhibition [%] | Potency |
| --- | --- | --- |
| CCOC(=O)N1CCN(C(=O)c2ccc3c(=O)n(CCc4ccc(OC)c(OC)c4)c(=O)[nH]c3c2)CC1 |  | 2.62 µM (active) |
| CC(C)Oc1ccc(C(=O)NCC(=O)Nc2ccc3c(c2)CCC3)cc1 | 36.9 |  |
| CCCCn1c(N)c(N(CCOC)C(=O)COc2c(C)cccc2C)c(=O)[nH]c1=O | -1.63 |  |
| C=C(C)c1cccc(C(C)(C)NC(=O)NC2CCCC2)c1 | -11.6 |  |
| CC(C)CN(C(=O)c1cccc(S(=O)(=O)N2CCCCC2)c1)C1CCS(=O)(=O)C1 (centres undefined) | 24.2 |  |
| O=C(Nc1ccccc1C(=O)NCC1CCCO1)c1ccccc1F (centres undefined) | -21.2 |  |
| CC(=O)Nc1ccc(S(=O)(=O)N2CCN(S(=O)(=O)c3cccs3)CC2)cc1 | -14.8 |  |
| Cc1ccc(-c2nc(CSCC(=O)NC3CCN(Cc4ccccc4)CC3)c(C)o2)cc1 | -10.5 |  |
| COc1ccc(C2CC(c3cccs3)=NN2C(=O)CSc2nnc(N)s2)cc1OC (centres undefined) |  | 10.4 µM (active) |
| CCOc1ccc(S(=O)(=O)N2CCCC(C(=O)N3CCC(C(N)=O)CC3)C2)cc1Cl (centres undefined) | 26.6 |  |
| COc1ccc(CCNC(=O)CCc2cn(C)c3ccccc23)c(OC)c1 | 23.6 |  |
| CSc1nc2ccccc2c(=O)n1Cc1ccc(F)cc1 | -1.4 |  |
| O=S(=O)(c1ccc(SCc2ccc(Br)cc2)nc1)N1CCOCC1 | -31.3 |  |
| C=CCc1cc(C)ccc1OCCCn1ccnc1 |  | 11.7 µM (active) |
| CC(=O)Nc1ccc(NC(=O)CSC2=NS(=O)(=O)c3ccccc3N2)cc1 | 66 |  |
| CC1Cc2cc(/C(O)=C3\C(=O)C(=O)N(Cc4cccnc4)C3c3ccccc3F)ccc2O1 (centres undefined) | -3.96 |  |
| Cc1cc(C)c(SCCc2ccncc2)c(C)c1 |  | 10.4 µM (active) |
| O=C1c2oc3ccc(Br)cc3c(=O)c2C(c2cccc(F)c2)N1CCO (centres undefined) | 61.8 |  |
| O=C(Cc1cccc2ccccc12)Nc1ccc2oc(-c3ccccc3)nc2c1 | -21.5 |  |
| COc1cccc(CNS(=O)(=O)c2csc(C(N)=O)c2)c1 | -2.54 |  |
| CC(=O)c1c(C)[nH]c(C(=O)N2CCN(S(=O)(=O)c3ccc(F)c(F)c3)CC2)c1C | 2.87 |  |
| CC(NC(=O)COc1ccc(-c2ccccc2)cc1)C1CCCO1 (centres undefined) | 38.1 |  |
| CNc1nc2c(C)cccn2c(=O)c1C=Nc1ccc(OC)cc1 | 29.5 |  |
| O=C(CSCc1ccccc1)Nc1ccccc1 | -1.81 |  |
| O=S(=O)(NC1CC1)c1ccc(Cl)cc1 | 9.29 |  |
| Cc1[nH]c2ccccc2c1C(=O)CSCC(=O)O | -26.8 |  |

| Structure (SMILES) | activity change, negative = inhibition [%] | Potency |
| --- | --- | --- |
| Cc1nnc(SCC(=O)N/N=C/c2cn(-c3ccccc3)nc2-c2ccc(F)cc2)n1-c1ccccc1 | 0 |  |
| CC1CN(S(=O)(=O)c2cccc(C(F)(F)F)c2)CN1C(=O)N1CCOCC1 (centres undefined) | -13 |  |
| Cc1cccc(NC(=O)c2cc(S(=O)(=O)N3CCC4(CC3)OCCO4)ccc2F)c1 | 23.8 |  |
| COC(=O)Cc1ccc(OCC(=O)NC2CCCC2)cc1 | 15.2 |  |
| Cc1ccc(NC(=S)NC2CCCC2)cc1 | 60.3 |  |
| COc1ccc(NS(=O)(=O)c2ccc(F)cc2F)cn1 | 36 |  |
| CCCCC/C=C/C1=CC(=O)C[C@H](c2ccc(Cl)cc2)C1 | -8.55 |  |
| COc1cc(C(=O)NCC(c2ccco2)N2CCCC2)ccc1OCc1ccccc1 (centres undefined) |  | 2.62 µM (active) |
| COCCN(C(=O)CCC(=O)Nc1ccccn1)C(C(=O)NCCC(C)C)c1ccc(OC)cc1 (centres undefined) |  | 0.522 µM (active) |
| COc1ccc(CNC(=O)CCCn2nc(C)c([N+](=O)[O-])c2C)cc1 | 35.9 |  |
| COc1ccc(CCNc2nc3ccc(C)cc3n3cnnc23)cc1OC | 20.1 |  |
| COC(=O)c1ccccc1N=Nc1c(C)[nH][nH]c1=O | -0.0243 |  |
| CC(C)C(C(=O)NCc1ccco1)N(CC1CCCO1)C(=O)CNS(=O)(=O)c1ccc(F)cc1 (centres undefined) | -19.1 |  |
| CCOC(=O)N1CCN(S(=O)(=O)N2CCCC(C(=O)NCCCN3CCC(C)CC3)C2)CC1 (centres undefined) | 23.7 |  |
| CC(=O)c1cccc(NC(=O)c2cc(C)nn2-c2ccccc2)c1 | 34.6 |  |
| N#CCC(=O)Nc1ccc(C(=O)OCC(=O)Nc2sc3c(c2C#N)CCCC3)cc1 | 61.4 |  |
| O=C(O[C@H]1[C@H](Cc2ccccc2)NS(=O)(=O)[C@H]2C[C@@H]3C=C[C@]12O3)c1ccc([N+](=O)[O-])cc1 | -23.9 |  |
| Cc1cn([C@H]2CC(F)[C@@H](CO)O2)c(=O)[nH]c1=O (some centres undefined) | 0.0378 |  |
| CC(C)CCNC(=O)c1ccc2c(Cl)c3c(nc2c1)CCC3 | 34 |  |
| O=S(=O)(NC1CCCCC1N1CCCCC1)c1ccc(Cl)cc1 (centres undefined) | 2.85 |  |
| CCn1ccnc1CNC(=O)CC1C(=O)NCCN1CCCc1ccccc1 (centres undefined) | 1.79 |  |
| O=C(O)CC/C(=C\c1cc2c(cc1Br)OCO2)c1nc2ccccc2s1 | 34.1 |  |
| Cn1c(=O)c2c(ncn2CC(COCc2ccccc2Cl)OCc2ccccc2Cl)n(C)c1=O (centres undefined) |  | 9.28 µM (active) |
| N#Cc1ccccc1-n1c(N)c(C(=O)N2CCCC2)sc1=S |  | 3.7 µM (active) |
| O=S(=O)(NC1CCCCC1N1CCC(O)CC1)c1ccc(Cl)cc1 (centres undefined) | 23.1 |  |
| COc1ccc(C(=O)Nc2ccc3nc(N4CCCCC4)cc(C)c3c2)cc1OC |  | 11.7 µM (active) |
